Screens from PubChem.
In the library only some 6.5% were active in any assay of this set; here they are far more common.
MARV entry inh = blocks Marburg virus binding to or entry into cells | Marburg virus pseudotyped entry inhibition, cell reporter | 300,000 tested, 1.8% active | Potency, µM (doses to about 37.8 µM), most hits filed as inhibitors | AID 540276; calls by dose curve; tested in HEK293 cells
HCMV inh = human cytomegalovirus inhibition; HFF cells, HCMV-luciferase reporter, 72 h; stronger effect = lower value; activity change, negative = inhibition, % at 57.5 µM; 410,000 tested, 4.5% active; in the data active = activity change below about -60%; inconclusive = no clear call, values can overlap the other calls; inactive = above about -39%
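Compounds were evaluated in HFFs infected with an HCMV luciferase reporter virus (MOI 1 PFU/cell). Luciferase in lysates collected 72 h post infection served as the replication measure.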
Lassa entry inh = inhibitors of Lassa virus binding or cell entry | 300,000 tested, 1.2% active | Lassa virus pseudotype entry inhibition, cell reporter | Potency, µM (doses to about 37.9 µM), most hits filed as inhibitors | AID 540256; calls by dose curve; tested in HEK293 cells; note: nearly all actives have a fitted effect of over 50% in size
FMDV inh = blocks foot and mouth disease virus | FMDV antiviral cell-based qHTS | Potency, µM (titrated, usually from 57.9 µM), usual class: inhibitors | 410,000 tested, 1.2% active; calls by dose curve; tested in HEK293T cells; note: read-out not given here; nearly all actives have a fitted effect of over 45% in size
Vaccinia Venus = inhibitors of vaccinia virus (Venus reporter) | 330,000 tested, 0.46% active | Vaccinia virus Venus reporter expression, fluorescence | AID 720580 | Potency, µM (titrated, usually from 36.5 µM), actives largely listed as inhibitors; calls by dose curve; tested in A549 cells; note: nearly all actives have a fitted effect of over 30% in size
VACV mCherry inh = inhibitors of vaccinia virus infection (mCherry reporter signal); Vaccinia virus mCherry reporter infection, fluorescence; AID 720579; 310,000 tested, 0.63% active; Potency, µM (series often up to 36.5 µM), hits mostly inhibitors; calls by dose curve; tested in A549 cells; note: nearly all actives have a fitted effect of over 35% in size
Hits are given with their value; i = inactive; ? = inconclusive; nt = no result shown; ! = not active in a repeat; [ ] = dose if it differs, or a comment.

SMILES | MARV entry inh | HCMV inh | Lassa entry inh | FMDV inh | Vaccinia Venus | VACV mCherry inh
Cc1ccc(NC(=O)c2cc(-c3ccccc3)nn2-c2ccccc2)cc1 | ? | i | ? | i | i | i
COc1ccc(OC)c(NC(=O)CSc2cn(CC(=O)N3CCCCCC3)c3ccccc23)c1 | nt | ? | ? | ? | i | i
Cc1ccccc1OCC(=O)N/N=C/c1ccc([N+](=O)[O-])o1 | i | -86.2 | nt | ? | nt | nt
O=C(Nc1ccc(-c2nc3ccc(NC(=O)c4cccs4)cc3[nH]2)cc1)c1cccs1 | ? | -83.5 | ? | ? | i | i
Fc1cccc(Nc2ncnc3[nH]ncc23)c1 | nt | ? | nt | i | nt | nt
COc1ccc2c(c1)CCc1c(C(=O)Nc3c(C)nn(Cc4ccc(C)cc4)c3C)noc1-2 | ? | -96.3 | i | ? | ? | ?
Cc1cc(C)n(-c2nc(Nc3ccccc3C(F)(F)F)nc(-n3nc(C)cc3C)n2)n1 | 10µM | -98 | ? | ? | 13µM | nt
COc1cccc(N2CCN(C3=NS(=O)(=O)C(c4ccc(C)cc4)=C3C)CC2)c1 | ? | i | i | i | i | i
CCCCOC(=O)n1c(=O)oc2ccccc21 | i | -101 | i | i | i | nt
CCOC(=O)C1(CCc2ccccc2)CCN(Cc2c(O)cccc2OC)CC1 | ? | i | ? | 32µM | i | i
CC(=O)Nc1ccc(NC(=O)CN(c2ccc(C34CC5CC(CC(C5)C3)C4)cc2)S(C)(=O)=O)cc1 | i | i | ? | nt | ? | ?
C#CC(=O)N(c1cccc(OC)c1)C(C(=O)NC1CCCC1)c1cccs1 (stereo not given) | 2.9µM | -101 | ? | nt | 14µM | 20µM
CCC1CCCCN1C(=O)c1cc(COc2ccc(-n3cncn3)cc2)on1 (stereo not given) | i | -61 | i | ? | i | i
CCCCOc1ccccc1C(=O)N(Cc1sccc1C)C1CCS(=O)(=O)C1 (stereo not given) | i | i | i | i | i | i
COc1ccc(Cl)cc1NC(=O)C(C)N1CCN(c2ccccn2)CC1 (stereo not given) | nt | -74.3 | nt | ? | nt | nt
CCOc1cc(/C=C2\C(=O)N(CCc3ccc(OC)c(OC)c3)C(C)=C2C(=O)OC)ccc1O | i | i | i | 20µM | i | i
CCn1nc(C)c(/C=N/NC(=S)Nc2ccc(Cl)cc2Cl)c1C | i | -103 | i | i | i | i
CCC(Oc1ccccc1)C(=O)Nc1nnc(S(=O)(=O)N2CCCCC2)s1 (stereo not given) | nt | i | nt | i | nt | nt
O=C(N/N=C1/C[C@@H](O)[C@@H](O)[C@@H]2[C@@H]3C(=O)N(C[C@@H]4CCCO4)C(=O)[C@H]3CC[C@@H]12)OCc1ccccc1 | i | nt | nt | nt | nt | nt
CCN(CC)S(=O)(=O)c1ccc2c(c1)N(CC(=O)N1CCN(c3cccc(OC)c3)CC1)C(=O)CO2 | nt | i | i | i | i | i
Nc1nc(-c2ccccn2)nc(N)c1Cc1ccc(Cl)cc1Cl | ? | -93 | ? | i | i | ?
Cc1ccc(CNC(=O)O[C@H]2CC[C@@]34CCCN3C(=O)CCC[C@H]4[C@H]2Cc2ccccc2)o1 | nt | i | nt | nt | nt | nt
CCc1ccc(C=O)cc1 | nt | nt | nt | nt | i | i
CCCCOc1ccc(C(=O)NCCc2csc3nc(-c4ccccc4F)nn23)cc1 | nt | i | i | i | i | i
COc1cc(/C=N/NC(=O)c2c(C)nc3ccc(Cl)cn23)cc(OC)c1OC | 4.5µM | i | i | i | i | i
SMILES | MARV entry inh | HCMV inh | Lassa entry inh | FMDV inh | Vaccinia Venus | VACV mCherry inh
Cc1nn(Cc2ccccc2Cl)c(C)c1NC(=O)c1cc(C(C)C)on1 | ? | i | ? | i | i | i
C#CCN1CC(COc2ccccc2)OCCS1(=O)=O (stereo not given) | nt | i | ? | nt | nt | nt
O=C(Nc1nc(-c2ccncc2)cs1)c1ccco1 | ? | i | i | i | i | i
COc1ccc(C2CN=NC2C(=O)c2ccccc2)cc1 (stereo not given) | nt | -64 | nt | i | i | i
CCn1c(SC(C)C(=O)NCc2ccco2)nnc1-c1ccccc1 (stereo not given) | nt | nt | nt | nt | i | i
CCCc1cc(=O)oc2c3c(ccc12)OCN(Cc1ccccc1OC)C3 | nt | i | i | i | i | i
CCOC(=O)C(O)C1CCc2c([nH]c3ccc(C)cc23)C1=O (stereo not given) | ? | i | 11µM | i | ? | i
O=S(=O)(NCc1ccccc1)NCc1ccccc1F | i | i | i | i | i | i
CCC(=O)OCOc1ccc(/C=C2/CCC(CN(C)C)C2=O)cc1 (stereo not given) | ? | ? | ? | 32µM | i | i
CC(=O)OCc1c(-c2ccccc2)c2cc([N+](=O)[O-])ccc2n1C | i | -77 | i | i | i | i
O=C(N/N=C\c1c(F)c(F)c(F)c(F)c1F)c1ccc(-c2ccccc2)cc1 | i | -69 | i | i | i | i
Cc1cccc(NC(=O)C2CCN(S(=O)(=O)c3ccc4ccccc4c3)CC2)n1 | ? | i | ? | 25µM | i | i
O=C(Nc1cccc(F)c1)c1cc(S(=O)(=O)NCCC2=CCCCC2)ccc1F | ? | -72.5 | i | i | ? | i
Cc1ccc(C(=O)N(Cc2cc3cc4c(cc3nc2N2CCOCC2)CCC4)CC2CCCO2)s1 (stereo not given) | nt | nt | nt | i | i | i
COc1cccc([C@H]2Oc3ccc(OC)cc3C(=NOCC[C@@H]3C=C[C@H](OC(C)=O)[C@@H](COC(C)=O)O3)[C@H]2O)c1 | i | nt | ? | nt | nt | nt
O=[N+]([O-])c1c(Nc2ccccn2)cc(Cl)c2nonc12 | i | -104.5 | ? | 12.6µM | i | i
CCOC(=O)/C(=N\Nc1ccc(C(C)=O)cc1)c1csc(Nc2ccccc2)n1 | ? | ? | ? | i | i | i
C[C@]12CC[C@@H]3c4ccc(O)cc4[C@@H](O)C[C@H]3[C@@H]1CC[C@@H]2O | i | nt | i | nt | nt | nt
CN(c1ccccc1)S(=O)(=O)c1cccc(NC(=O)c2ccc(Cl)c([N+](=O)[O-])c2)c1 | ? | i | ? | 32µM | i | i
C[C@@H]1/C=C/CC(=O)OC[C@H](C)C(=O)OC[C@H]2O[C@H]1C=C[C@H]2O | i | nt | nt | nt | nt | nt
O=c1cc(CN2CCN(Cc3ccccc3)CC2)c2ccc(O)c(O)c2o1 | ? | i | i | i | i | i
CCc1ccc(NC(=O)CSc2nccn2-c2ccc(F)cc2)cc1 | nt | -66 | i | i | i | i
CC(Oc1ccccc1)C(=O)NCC1Cc2cc(F)cc(-c3ccccn3)c2O1 (stereo not given) | nt | nt | nt | i | i | i
Cc1cc(C(=O)NCC2CCC3(CCN(Cc4ccc(-c5ccccc5)cc4)CC3)O2)n(C)n1 (stereo not given) | nt | nt | nt | ? | i | i
Cc1cccc(N2CCN(C(=O)C3CCN(S(=O)(=O)c4cccs4)CC3)CC2)c1C | i | i | ? | i | i | ?
COc1ccc(C2c3ccc4ccccc4c3Oc3ncn(CCN(C)C)c(=N)c32)cc1 (stereo not given) | 8.91µM | -98.7 | ? | i | ? | ?
CCC(NC(=S)NCc1ccc(F)cc1)c1ccc(C)cc1 (stereo not given) | 10µM | i | ? | i | i | i
